19 compounds from PubChem BioAssay (NCATS) can be followed below.

Records with an inconclusive call do not appear. Calls of active or inactive are those of the source. Calls follow the shape of the dose curve; as a rule, active = well fitted curve in the direction sought with a large enough effect; inconclusive = small, poorly fitted or top-dose-only effect, or another doubt; inactive = no such curve, though single readings can be large; an effect the other way counts as inactive or inconclusive.

The nature of assay [1]: qHTS of pediatric cancer cell lines to identify multiple opportunities for drug repurposing: Primary screen for BT-12 cells (AID 1347101). Also: nearly all actives have a fitted effect of over 25% in size. Also: potency is read from the fitted curve at half-maximal effect. A digest of the protocol:
(§1)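 Cells (500-1,000/well) rested 5 h, then received compounds for 48 h; metabolically active cells were measured by CellTiter-Glo luminescence. Final concentrations spanned up to 46 µM (MIPE, 11-point) or 0.59 nM-46 µM (NPC, 8-point) in primary screens, 11-point in follow-ups.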
Background: Quantitative high-throughput screening tests each substance at several concentrations.

Assay [2] can be described thus: qHTS of pediatric cancer cell lines to identify multiple opportunities for drug repurposing: Primary screen for Rh18 cells (AID 1347102). Also: nearly all actives have a fitted effect of over 65% in size. Also: potency is read from the fitted curve at half-maximal effect. The gist of the method:
as §1

A short description of assay [3]: qHTS of pediatric cancer cell lines to identify multiple opportunities for drug repurposing: Primary screen for RD cells (AID 1347104). Also: nearly all actives have a fitted effect of over 55% in size. Also: potency is read from the fitted curve at half-maximal effect. A digest of the protocol:
(§2)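 Cells seeded at 500-1,000 cells/well in growth media, rested 5 hours at 37 degrees C, 5% CO2, then dosed; MIPE compounds at 11-point (from 0.78 nM) and NPC at 8-point (from 0.59 nM) final concentrations. Viability by CellTiter-Glo luminescence after 48 hours.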

Assay [4] in a line: qHTS of pediatric cancer cell lines to identify multiple opportunities for drug repurposing: Primary screen for Rh30 cells (AID 1347107). Also: series mostly up to about 46 µM; nearly all actives have a fitted effect of over 75% in size. A digest of the protocol: as §1
Assay [5] in a line: qHTS of pediatric cancer cell lines to identify multiple opportunities for drug repurposing: Primary screen for MG 63 (6-TG R) cells (AID 1347105). Also: nearly all actives have a fitted effect of over 50% in size. Also: potency is read from the fitted curve at half-maximal effect. The gist of the method: as §2
Assay [6] in a line: qHTS of pediatric cancer cell lines to identify multiple opportunities for drug repurposing: Primary screen for control Hh wild type fibroblast cells (AID 1347106).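 Also: series mostly up to about 46 µM; a drop in luminescence marks cytotoxicity and a rise apparent proliferation; nearly all actives have a fitted effect of over 55% in size.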 A digest of the protocol:
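Cells (500-1,000/well) in growth media were settled 5 h at 37 degrees C, then given compounds for 48 h. Viability was read as CellTiter-Glo luminescence. Primary runs used MIPE at 11 points (0.78 nM-46 µM) and NPC at 8 points (0.59 nM-46 µM); follow-ups used 11 points.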

Assay [7] is described as follows: qHTS of pediatric cancer cell lines to identify multiple opportunities for drug repurposing: Primary screen for OHS-50 cells (AID 1347103). Also: nearly all actives have a fitted effect of over 40% in size. Also: potency is read from the fitted curve at half-maximal effect. A digest of the protocol: as §1
Assay [8] can be described thus: qHTS of pediatric cancer cell lines to identify multiple opportunities for drug repurposing: Primary screen for LAN-5 cells (AID 1347100). Also: potency is read from the fitted curve at half-maximal effect. The gist of the method: as §1

Take `NC(=O)c1cccc2[nH]c(-c3ccc([C@H]4CCCN4)cc3F)nc12`: the Potency entry in assay [1], in assay [2], in assay [3] and in assay [4] was “inactive” in each case.
`CC(=O)OC1C(C)OC(Oc2c(-c3ccc(O)cc3)oc3cc(O)cc(O)c3c2=O)C(O)C1OC(C)=O` (centres undefined): the Potency result in assay [5] and in assay [6] was “inactive” throughout.
In the case of `O=C(Nc1ccccc1Br)N[C@@H]1CCN(c2ccc(C(F)(F)F)cn2)C1`, the Potency result in assay [2] and in assay [6] was “inactive” in each case.
As to `COc1ccc2cc(-c3nc(-c4ccc(S(C)=O)cc4)[nH]c3-c3ccncc3)ccc2c1` (centres undefined), the Potency result in assay [2], in assay [7], in assay [3], in assay [5], in assay [6] and in assay [4] was “inactive” throughout.
Turning to `CC(C)(C)NC(=O)Nc1cccc(Nc2ncc(F)c(NC(C)(C)CO)n2)c1`, the Potency result in assay [2], in assay [7], in assay [3], in assay [5], in assay [6] and in assay [4] was “inactive” throughout.
For `Cc1ccc(/C=N/NC(=O)c2ccccc2Oc2ccccc2)o1`, the Potency entry in assay [2], in assay [5] and in assay [6] was “inactive” throughout. Besides, in assay [7], the Potency is 21.7 µM (active).
`O=c1cc(CN2CCOCC2)occ1OCCCCCSc1ccnc2cc(C(F)(F)F)ccc12`: the Potency entry in assay [5] and in assay [4] was “inactive” in each case.
For the compound `Cc1c(O)cccc1C(=O)N[C@@H](CSc1ccccc1)[C@H](O)CN1C[C@H]2CCCC[C@@H]2C[C@@H]1C(=O)NC(C)(C)C`, the values for the Potency in assay [2], in assay [3] and in assay [5] were 18.7 µM (active), 26.4 µM (active) and 18.7 µM (active), respectively.
In the case of `Cc1ccc(F)c(NC(=O)Nc2ccc(-c3cccc4[nH]nc(N)c34)cc2)c1`, in assay [8], the Potency was 20.9 µM (active). The Potency result in assay [5], in assay [6] and in assay [4] was “inactive” in each case.
For the compound `CS(=O)c1ccc(-c2nc(-c3ccc(F)cc3)c(-c3ccncc3)[nH]2)cc1` (centres undefined), the Potency is 44.4 µM (active) in assay [1], 44.4 µM (active) in assay [7] and 42.9 µM (active) in assay [3]. The Potency entry in assay [2], in assay [5] and in assay [6] was “inactive” each time.
As to `CC=CC(=O)N(CC)c1ccccc1C`, the Potency entry in assay [2], in assay [5] and in assay [4] was “inactive” each time.
With `COc1ccc(Cc2ccc(NC(N)=O)cc2)cc1-c1cccc(Cl)c1`, the Potency result in assay [1], in assay [2], in assay [3], in assay [5], in assay [6] and in assay [4] was “inactive” throughout.
Take `Cc1c(NC(=O)c2ccc(C(C)(C)C)cc2)cccc1-c1cn(C)c(=O)c(Nc2ccc(C(=O)N3CCOCC3)cc2)n1`: the Potency in assay [7] was 24.3 µM (active). Further, the Potency entry in assay [5] was “inactive”.
Consider `O=C(O)c1ccc(-c2c[nH]c3ncc(-c4ccccc4)cc23)cc1C1CCCC1`, for which the Potency result in assay [1], in assay [2], in assay [6] and in assay [4] was “inactive” in each case.
For `CC=C(C)C(=O)O[C@H]1C(C)=C[C@]23C(=O)[C@@H](C=C(CO)[C@@H](O)[C@]12O)[C@H]1[C@@H](C[C@H]3C)C1(C)C`, the Potency in assay [7] is 21.7 µM (active). Moreover, in assay [4], the Potency entry was “inactive”.
For `CC(C)(C)C(=O)Oc1ccc2c(c1)nc(NC(=O)c1cccc([N+](=O)[O-])c1)n2CCCO`, the Potency result in assay [1], in assay [2], in assay [7], in assay [3], in assay [5] and in assay [6] was “inactive” in each case. For the same compound, in assay [4], the Potency result is “inactive”.
As to `CCNc1cc(NC2CCC(O)CC2)nc(Nc2ccc3c(ccn3Cc3ccccc3)c2)n1` (centres undefined), the Potency in assay [1] was 27.3 µM (active). For the same compound, the Potency result in assay [5], in assay [6] and in assay [4] was “inactive” in each case.
Regarding `CC(=O)Oc1cc2c(s1)CCN(C(C(=O)C1CC1)c1ccccc1F)C2` (centres undefined), in assay [1], the Potency is 3.06 µM (active). Further, the Potency entry in assay [3] and in assay [4] was “inactive” in each case.
As for `CCN(CC)CCOc1ccc(C(=C(Cl)c2ccccc2)c2ccccc2)cc1`, the Potency entry in assay [1], in assay [2], in assay [5] and in assay [4] was “inactive” each time.
